# High-throughput results deposited in PubChem by The Scripps Research Institute Molecular Screening Center.
# Rows were chosen to be rich in hits. Some 3.5% of all compounds tested hit in one or more screens of this group.
# GPR151 activ: activators of human GPR151, primary screen, cell-based, PathHunter beta-arrestin, luminescence; G-protein coupled receptor 151 (Homo sapiens), Q8TDV0; PathHunter beta-arrestin GPR151 cells; activation, % at 11.2 µM; 650,000 compounds, 1% hits; AID 1508602, 2020; in the data active means activation above about 4.9%;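 further: 0% = median of compound wells and 100% = cells with positive control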
# Target sequence (Q8TDV0 whole entry, looked up): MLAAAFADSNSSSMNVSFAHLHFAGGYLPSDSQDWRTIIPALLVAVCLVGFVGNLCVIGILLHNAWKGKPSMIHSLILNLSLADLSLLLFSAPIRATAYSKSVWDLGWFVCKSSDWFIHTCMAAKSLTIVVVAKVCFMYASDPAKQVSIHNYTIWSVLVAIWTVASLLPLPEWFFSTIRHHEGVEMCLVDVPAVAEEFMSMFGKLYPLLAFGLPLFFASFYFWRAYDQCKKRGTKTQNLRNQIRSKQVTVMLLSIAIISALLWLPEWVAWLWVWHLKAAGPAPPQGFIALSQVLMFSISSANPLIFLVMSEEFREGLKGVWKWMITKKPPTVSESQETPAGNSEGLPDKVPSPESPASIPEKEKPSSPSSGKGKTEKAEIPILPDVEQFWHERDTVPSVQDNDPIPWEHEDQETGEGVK
# MITF primary: MITF inhibitors, primary screen, biochemical, AlphaScreen, human. Microphthalmia-associated transcription factor (Homo sapiens), O75030. AlphaScreen MITF homodimerization, bead proximity signal. inhibition, % at 2.6 µM. 650,000 compounds, 0.91% hits. AID 1259374, 2018; in the data active means inhibition above about 50%;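 further: 0% = vehicle wells with protein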
# FBW7 activator: FBW7 E3 ligase activators, primary screen, biochemical, AlphaScreen, human; F-box/WD repeat-containing protein 7 (Homo sapiens), Q969H0; AlphaScreen FBW7–phospho-cyclin E peptide binding, activator screen; normalized activity (activation), % at 26.1 µM; 650,000 compounds, 0.13% hits; AID 1259310, 2017; in the data active means normalized activity above about 1.9%;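 further: purified mutant Fbw7 with reduced substrate affinity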
# TEAD-YAP block: TEAD-YAP interaction inhibition, primary screen, TEAD-YAP interaction inhibitor project, luminescence, HEK-TIYL cells; TEAD-Gal4/YAP UAS-luciferase luminescence; inhibition, % at 9.12 µM; 640,000 compounds, 1.4% hits; in the data active means inhibition above about 32%;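 further: 0% = median of test compound wells and 100% = reference inhibitor wells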
# MITF inh conf: MITF inhibitors, retest of hits, confirmation, biochemical, AlphaScreen, triplicate | shares compounds with MITF primary | AlphaScreen MITF homodimerization, biotin/His-MITF beads | inhibition, % at 2.6 µM | 4,700 compounds, 16% hits | AID 1259372, 2018;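 active means inhibition above a cutoff derived from the DMSO control wells, cut at about 28% in these data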;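 further: 0% = MITF dimer wells with DMSO only; inhibitors lower the bead chemiluminescence by keeping MITF from dimerizing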
# AlphaScreen DR: AlphaScreen optical interference compounds, dose response, counter-screen, biochemical, HTS; IC50, µM; 480 compounds, 6% hits; AlphaScreen optical interference counterscreen, cell-free; shares compounds with MITF primary; call rule not given here
# AS interf ctr: AlphaScreen optical interference compounds, counter-screen for MITF inhibitor project, biochemical, triplicate; 4,700 compounds, 7.6% hits; shares compounds with MITF primary; inhibition, % at 2.6 µM; LysRS AlphaScreen counterscreen, signal interference;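 active means inhibition above a cutoff derived from the DMSO control wells, cut at about 30% in these data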
# * marks the source's active call; other numbers are inactive results; . = no result shown.
SMILES,GPR151 activ,MITF primary,FBW7 activator,TEAD-YAP block,MITF inh conf,AS interf ctr,others
CN1CCN(c2ncc(Br)cn2)CC1,-0.1,-9.3,0.0,4.8,.,.,
Cc1ccccc1CN1CCN(Cc2ccccc2Cl)CC1,0.4,11.3,0.1,11.9,.,.,
COc1ccc(CN2CCN(Cc3ccc(Br)cc3)CC2)cc1Br,0.4,32.8,-0.8,-2.8,.,.,
O=C(Cc1ccccc1)N1CCN(C2CC3CCC2C3)CC1 (stereo not given),-1.3,24.3,-0.1,-3.5,.,.,
CC1(C)C(C(=O)Nc2cccnc2)C1(C)C,0.4,3.0,0.5,9.4,.,.,
CCCCCCC[n+]1ccc(-c2cc[n+](CCCCCCC)cc2)cc1,-0.5,-2.4,-0.1,17.5,.,.,
CCC(C)N1CCN(Cc2ccc(OC)c(OC)c2OC)CC1 (stereo not given),0.0,69.3*,-0.2,4.0,-0.5,-6.8,
CCC(CC)N1CCN(Cc2ccc(OC)c(OC)c2OC)CC1,-0.6,73.7*,0.2,9.9,1.4,3.8,
CC1(C)C(C(=O)NCC2CC(Cc3ccc(F)cc3)=NO2)C1(C)C (stereo not given),0.0,-10.6,0.0,-0.8,.,.,
CCC(C)N1CCN(Cc2ccc(OC)c(Br)c2)CC1 (stereo not given),1.9,82.3*,-0.1,26.5,24.1,13.8,
O=C(O)CCCCC[n+]1cc(/N=C(\[O-])Nc2ccccc2)on1,0.1,-7.7,-0.1,3.5,.,.,
Cc1cccc(CN2CCN(C(=O)Cc3ccccc3)CC2)c1,0.7,36.8,-0.1,6.1,.,.,
CC(C)c1ccc(NC(=O)CCc2nc(C3=CCN(C)CC3)no2)cc1,1.8,31.7,0.6,-3.1,.,.,
Cc1ccc(C2(O)CC3CCC(C2)N3CCCOc2ccccc2)cc1 (stereo not given),-0.2,-13.9,0.3,0.3,.,.,
CCC(CC)N1CCN(Cc2cccc(OC)c2)CC1,1.9,73.1*,-0.1,-2.4,6.2,12.4,
O=[N+]([O-])c1ccccc1CN1CCN(c2ccc(F)cc2)CC1,-0.2,54.4*,-0.2,5.0,-2.0,-0.7,
CN1CCN(Cc2ccc([N+](=O)[O-])o2)CC1,-0.5,47.7,-0.2,-2.5,.,.,
Cc1ccc(C)c(CN2CCN(C)CC2)c1,0.5,62.3*,0.5,3.7,2.2,3.8,
O=c1c2ccccc2nc(-c2ccccc2)n1-c1ccccc1O,-0.3,67.6*,0.0,11.7,32.0*,-5.9,AlphaScreen DR=>6.5
Cc1cccc(OCC(=O)N2CCN(Cc3cccc(Br)c3)CC2)c1,-0.6,61.2*,0.0,-0.1,35.0*,15.6,AlphaScreen DR=>6.48
CC(=O)c1ccc(-c2ccc(C=C3C(=O)NC(=S)NC3=O)o2)cc1,-0.2,28.3,-0.3,-11.6,.,.,
Cc1ccccc1CN1CCN(C(C)C)CC1,-2.5,77.7*,0.1,-7.6,-6.8,0.8,
Cc1cc(C)n(CCN2CCN(C(=O)Cc3cccs3)CC2)n1,-0.6,-3.2,-0.2,-0.3,.,.,
O=C(Cc1ccccc1)N1CCN(Cc2cccc(F)c2)CC1,0.6,53.6*,-0.1,3.2,-2.0,13.1,
CN1CCN(Cc2ccc(C(F)(F)F)cc2)CC1,-0.3,56.3*,0.0,0.9,-0.3,3.0,
SMILES,GPR151 activ,MITF primary,FBW7 activator,TEAD-YAP block,MITF inh conf,AS interf ctr,others
Brc1cccc(CN2CCN(Cc3ccc4c(c3)OCO4)CC2)c1,0.8,64.3*,-0.2,3.0,-3.3,7.2,
O=C(c1cccnc1)N(Cc1cccnc1)C1CCN(Cc2ccncc2)CC1,-0.1,6.7,0.2,-7.1,.,.,
CCOP(=O)(CN1CCCCCC1=O)OCC,1.0,-6.9,-0.1,-4.2,.,.,
CN1/C(=C/C=C2C(=O)NC(=S)NC2=O)C(C)(C)c2ccccc21,0.5,8.2,0.7,-4.2,.,.,
CC1(C)CC2CC(C)(CN2CCC#N)C1 (stereo not given),0.4,52.8*,-0.1,2.3,-12.3,-9.1,
CSc1ccc(CN2CCN(C)CC2)cc1,0.8,20.8,-0.1,3.0,.,.,
Cc1ccc(OCC(=O)N2CCN(Cc3ccc(Br)cc3)CC2)cc1,1.3,70.3*,-0.1,4.5,15.5,19.2,
Cc1ccccc1CN1CCN(c2ccc(F)cc2)CC1,0.8,9.8,0.4,-1.6,.,.,
C[C@@H]1O[C@@H](O[C@H]2CC[C@H](O[C@H]3[C@H](O)C[C@H](c4ccc5c(c4O)C(=O)C4=C(C5=O)[C@@]5(O)C(=O)C[C@](C)(O[C@H]6CC[C@H](O[C@H]7C=CC(=O)[C@H](C)O7)[C@H](C)O6)C[C@@]5(O)C=C4)O[C@@H]3C)O[C@H]2C)C=CC1=O,1.2,2.7,-0.4,-1.7,.,.,
O=C(CCN1CCOCC1)Nc1ccc(Cl)cc1C(=O)c1ccccc1,1.8,-0.1,-0.5,-1.2,.,.,
Cc1ccc(CN2CCN(Cc3cccc(C)c3)CC2)cc1,1.0,64.0*,-0.2,6.7,8.7,17.7,
O=C(CF)C12CC3CC(CC(C3)C1)C2,-0.3,-0.9,0.0,2.9,.,.,
CC/C(=C\c1sc2ccc(OC)cc2[n+]1CC)SC (tested in a mixture with another compound),-0.5,10.4,0.0,3.9,.,.,
Brc1cccc(CN2CCN(Cc3cccc(Br)c3)CC2)c1,0.0,76.7*,0.6,1.9,-3.0,10.2,
CCOC(=O)N1CCC(NC(=O)CCc2nc(C3=CCN(C)CC3)no2)CC1,-1.0,53.3*,0.5,6.5,35.0*,14.6,AlphaScreen DR=>6.48
CCC(C)N1CCN(Cc2cc(OC)ccc2OC)CC1 (stereo not given),0.6,56.6*,0.1,-6.9,-2.3,2.8,
CCC(C)N1CCN(C(=O)COc2ccc(C)cc2)CC1 (stereo not given),-1.2,54.3*,0.1,7.6,10.0,15.7,
CCn1c2ccccc2c2cc(CN3CCN(C)CC3)ccc21,0.3,63.3*,0.2,4.0,13.5,13.1,
C1COCCOCCOCCOCCO1.C1COCCOCCOCCOCCO1.[Cl-].[Cs+].[O]=[Cr](=[O])=[O],2.0,57.3*,0.1,-3.1,19.4,7.3,
CCOC(=O)C1C2NC(=S)N(c3ccccc3C)C1(C)Oc1c(OCC)cccc12 (stereo not given),-1.6,60.2*,-0.5,7.6,33.5*,36.0*,
Clc1cccc(CN2CCN(Cc3cccc(Br)c3)CC2)c1,0.2,49.5,-0.1,10.0,.,.,
C[n+]1ccc(-c2cc[n+](C)cc2)cc1,1.7,64.7*,-0.3,5.5,5.6,13.2,
CCOc1cc(CN2CCN(C(C)CC)CC2)ccc1OC (stereo not given),1.3,74.0*,0.1,-5.6,-3.0,-8.6,
